# Measured values from PubChem BioAssay (NCI).
# The panel holds about 79,000 compounds, 15% with a hit somewhere; the sample as a whole holds those more often. Values without a mark were called inactive. The source made the active and inactive calls. Cut-off read from the data, not from the text of the source: active = growth inhibition above about 70%; inactive = the rest.
# What was measured:
# [1] = NCI Yeast Anticancer Drug Screen. Data for the rad50 strain (AID 155);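 note: 0% = growth of vehicle-only cultures of the same strain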; conditions: S. cerevisiae rad50 strain growth inhibition; at 50.0 µM; hits give high values
# In short: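 Compounds were tested on a yeast strain with an engineered DNA damage repair alteration; the reported value is growth inhibition normalised to vehicle treatment.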
# [2] = NCI Yeast Anticancer Drug Screen. Data for the mec2-1 strain (AID 157); conditions: S. cerevisiae mec2-1 strain, at 50.0 µM, hits give high values
# In short: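 Cells of the genetically defined mec2-1 yeast strain are incubated with test compound. Inhibition of growth is calculated against vehicle-treated controls.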
# [3] = NCI Yeast Anticancer Drug Screen. Data for the sgs1 mgt1 strain (AID 161);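 note: 0% = growth of cultures given vehicle only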; conditions: S. cerevisiae sgs1 mgt1 strain, at 50.0 µM, hits give high values
# In short: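 Genetically altered yeast, compound exposure, growth inhibition relative to vehicle.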
# [4] = NCI Yeast Anticancer Drug Screen. Data for the cln2 rad14 strain (AID 165);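 note: 0% = growth equal to vehicle treated cultures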; conditions: S. cerevisiae cln2 rad14 strain, at 50.0 µM, hits give high values
# In short: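 The screen exposed genetically defined yeast (cln2 rad14) to test compounds and scored growth inhibition relative to vehicle-treated controls.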
# [5] = NCI Yeast Anticancer Drug Screen. Data for the bub3 strain (AID 167); conditions: S. cerevisiae bub3 mutant strain, at 50.0 µM, hits give high values
# In short: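 Growth of a checkpoint-deficient yeast mutant is measured after compound exposure. Values represent inhibition relative to vehicle.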
# [6] = NCI Yeast Anticancer Drug Screen. Data for the mlh1 rad18 strain (AID 175); conditions: S. cerevisiae mlh1 rad18 strain growth inhibition; at 50.0 µM; hits give high values
# In short: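 Compound-treated yeast growth, normalised to vehicle controls. Strain bears defined DNA repair mutations.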
SMILES,growth inhibition [1],growth inhibition [2],growth inhibition [3],growth inhibition [4],growth inhibition [5],growth inhibition [6]
CCCCCCOC(=O)c1ccccn1,-5.85%,1.7%,0.15%,-91.6%,17.6%,-26.6%
COc1cc(C2C(Cl)C(=O)N2NC(=O)c2ccc(N)cc2)ccc1O (stereo unspecified),5.15%,-0.75%,-25.1%,-3.8%,-16.4%,-8.75%
CC1=NC(=Cc2ccc(O)cc2)C(=O)N1n1c(-c2ccccc2)nc2ccccc2c1=O,-4.7%,-10.3%,-5.35%,2.6%,-10.8%,3.45%
CCN1N=CSC12C(=O)N(c1ccccc1)C(=O)N2c1ccccc1 (stereo unspecified),-20.6%,-15.1%,-31.9%,0.35%,-14.7%,-38.6%
O=C1C=C(Nc2cccnc2)c2ccccc2C1=O,9.5%,-7.2%,0.4%,8.5%,19.6%,8.8%
COc1ccc(/C=C/[n+]2ccccc2)cc1OC,-1.45%,4.85%,4.05%,-14.2%,10.7%,-3.85%
CC(C)CCNCCCCCCl,62.5%,37.3%,36.7%,36.6%,26.8%,67.1%
CCSCC1C=CC(n2cnc3c(N)ncnc32)O1 (stereo unspecified),-10.3%,-29.2%,-22.1%,-0.25%,5.55%,10.1%
COc1ccc(-c2cc(-c3ccncc3)[nH]c2-c2nccc3ccccc23)cc1,94.2% (active),82.7% (active),97.3% (active),79.5% (active),73.7% (active),85% (active)
CC1C2CCC3(CCC4C5(C)CCCC4(CN(CCO)C5)C3C2)C1O (stereo unspecified),2.1%,-24.4%,5.3%,13.8%,-2.4%,-8.4%
CN(C)c1ccc(C2SCC(=O)N2NS(=O)(=O)c2cccc(C(=O)O)c2)cc1 (stereo unspecified),5.05%,-21.2%,-10.8%,4.75%,-24.6%,-2.2%
[O-]c1c[n+](CC[n+]2cc([O-])on2)no1,13.7%,-8.45%,-13.2%,40.5%,-19.6%,-14.7%
CCCCN(CCCC)CC(O)c1c2cccc(Cl)c2cc2c(Cl)cccc12 (stereo unspecified),98.9% (active),99.5% (active),78.6% (active),93.3% (active),98.8% (active),99.1% (active)
CC(=O)Nc1cc(NC(C)=O)c(N=O)c(NC(C)=O)n1,-19.5%,-13.2%,-0.7%,-3.45%,-15.8%,7.35%
[Zn+2].c1ccc(-c2c3nc(c(-c4ccccc4)c4[n-]c(c(-c5ccccc5)c5nc(c(-c6ccccc6)c6[n-]c2c2ccccc62)-c2ccccc2-5)c2ccccc42)-c2ccccc2-3)cc1,-37.5%,-36.4%,-32.6%,-6.55%,-23.9%,-36.8%
O=C(c1ccccc1)c1cnc2ccccn12,-2.35%,-2.35%,-3.15%,-15.9%,5.8%,-8.05%
Cc1cc(C(=O)O)c2cc(Br)ccc2n1,4.2%,12.3%,15.2%,17.3%,11.2%,-4.5%
CCCCCCCCCCCCCCCCOCC(O)CO (stereo unspecified),-8.55%,-29.2%,1.25%,-5.65%,-17.1%,-56.9%
Nc1nc(SC2CCCCC2)nc2c1ncn2C1OC(CO)C(O)C1O (stereo unspecified),-49.5%,-33%,-8.15%,0.7%,-4.75%,-13.7%
O=C(O)c1cnc2cc3c(cc2c1Nc1cccc(C(F)(F)F)c1)OCO3,29%,-8.85%,5.15%,6.7%,29.4%,4.05%
CC(NCc1c(O)ccc2c(-c3ccccc3)cc(=O)oc12)C(=O)O (stereo unspecified),-39.4%,-19.1%,-32.6%,4.35%,-4.95%,-14.8%

SMILES,growth inhibition [1],growth inhibition [2],growth inhibition [3],growth inhibition [4],growth inhibition [5],growth inhibition [6]
Nc1ccc(O)c(N)c1,35.1%,23.5%,26.6%,13.9%,-8%,31.4%
CC(C)CC1NC(=O)OC1=O (stereo unspecified),6.7%,0.9%,-9.7%,-17.6%,1.25%,0.35%
O/N=C(\c1ccccc1)C1c2ccccc2-c2ccccc21,-10.1%,-17.9%,-19.9%,21.4%,-5.9%,-17.4%
COc1ccc(C(=O)/C=C/c2ccc(OC)c(OC)c2OC)c(O)c1,17.6%,1.4%,-8.55%,-18.5%,16.6%,14.7%
O=C(COc1ccc(Cl)cc1)Nc1cccc([N+](=O)[O-])c1,2.55%,17.1%,2.45%,-5.7%,18.9%,6.7%
N/N=C1/C=Cc2cccc3cccc1c23,19.3%,-37.2%,15.3%,30.2%,16.2%,38.4%
O=C(c1nc2ccccc2[nH]c1=O)C(O)c1ccccc1 (stereo unspecified),6.9%,-23.6%,-3.1%,17.4%,-12.8%,-2.2%
Cc1ccc(S(=O)(=O)/C(C#N)=C/NC(=S)Nc2ccc(C)cc2C)cc1,-53.7%,-26.9%,-30.8%,-41.4%,-40.5%,-41.4%
CC(C)SC(C)(NC(=O)C1C(C)(C)CCC1(C)C)C(=O)O (stereo unspecified),-52.6%,1.45%,-24.6%,1.5%,5.45%,-49.5%
O=CNCC1(c2ccccc2)CCNCC1,2.25%,-3.25%,8.05%,-1.7%,4.4%,-4.6%
CCC/C=C/c1cc2c(cc1O)CC[C@@H]1[C@@H]2CC[C@]2(C)[C@@H](O)CC[C@@H]12,19.2%,16.4%,45.6%,35.4%,41.3%,23.9%
O/N=C/C(=Nc1cccc2ccccc12)NO,-11.1%,-12.8%,-12.1%,-10.3%,-5.7%,13.9%
FC(F)(F)C(Cl)=C(Cl)Cl,-1.8%,-38.5%,14.5%,20.1%,-13.7%,-1.75%
CC(C)C1=CC23CCC4C(C)(C(=O)O)CCCC4(C)C2CC1C1C(=O)N(c2ccccc2)C(=O)C13 (stereo unspecified),-7.45%,-3.9%,1.55%,0.7%,-40%,8.65%
CCCCNc1ccc2c(c1)Cc1ccccc1-2,18.9%,-4.1%,15.8%,3.25%,-18.8%,-8.35%
CN(C)/C=C/c1nnnn1-c1ccc(I)cc1,4.5%,12.9%,24.8%,7.45%,28.8%,34.6%
COc1cc(OC)c(C(C)=O)cc1OC,-9.2%,-13.9%,-3.15%,-2.8%,6.3%,6.7%
COc1ccc(CC(=O)NCCc2ccc(OC)c(OC)c2OC)cc1,8.95%,-34.7%,-30%,8.3%,-10.7%,-32.8%
C=C(C)C(O)CC (stereo unspecified),24.6%,-30.7%,15.3%,4.3%,10.9%,20.4%
O=C(Nc1ccccc1Cl)Oc1ccc(C(=O)c2ccccc2)cc1,-0.3%,-13.3%,30.2%,19.9%,16.9%,13.2%
